Source: PubChem
RORg inh: qHTS for inhibitors of ROR gamma transcriptional activity | Potency, µM (titrated, usually from 53.6 µM), most hits filed as inhibitors | actives 5.4% (n = 310,000) | Nuclear receptor ROR-gamma (Mus musculus), P51450 | AID 2551, 2010 | Drosophila S2 Gal4-RORgamma UAS-luciferase reporter, 20 h; note: nearly all actives have a fitted effect of over 60% in size
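Compounds are pin-transferred onto Drosophila Schneider cells expressing a copper-inducible Gal4–ROR gamma transactivation domain fusion. After 1 hr, copper sulfate is added to 700 uM final; luciferase is read 20 hr later.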
Six1-Eya2 inh: qHTS Assay for Inhibitors of the Six1/Eya2 Interaction; Homeobox protein SIX1 (Homo sapiens) + Protein phosphatase EYA2 (Homo sapiens), …; AlphaScreen GST-Six1/His-Eya2 binding, biochemical; active compounds read low; activity change, % (concentration not given with the values); actives 0.56% (n = 360,000); AID 651725, 2012; in the data active = activity change below about -65%; inconclusive = mostly about -30% to -63%
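Six1/Eya2 binding was read as AlphaScreen signal after compounds were pinned into GST-Six1 plus His-tagged Eya2 (5X stock 250/500 nM) in pH 8.0 Tris/NaCl/TCEP buffer, beads added, then incubated 1 h, 37 C, dark.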
CtBP-E1A blk: qHTS Assay for Inhibitors of the CtBP/E1A Interaction. activity change, % (no concentration beside the values). AlphaScreen GST-E1A/His-CtBP binding, 1536-well; active compounds read low. actives 0.49% (n = 340,000); in the data active = activity change below about -65%; inconclusive = mostly about -30% to -63%
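AlphaScreen with 125 nM GST-E1A and 125 nM His-CtBP (5X stocks) in Tris pH 8.0, 300 mM NaCl, BSA, Tween 20, TCEP. Compounds preincubated 2 h at 37 deg C, then glutathione donor/nickel acceptor beads added for 1 h at 37 deg C in dark.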
VP16 counter: VP16 counterscreen qHTS for inhibitors of ROR gamma transcriptional activity | Drosophila S2 Gal4-VP16 UAS-luciferase, luminescence, 20 h | Potency, µM (doses to about 53.6 µM), most hits filed as inhibitors | actives 3.5% (n = 310,000) | AID 2546, 2010;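 note: Gal4-VP16 expression switched on by copper sulfate through the metallothionein promoter; nearly all actives have a fitted effect of over 50% in size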
PKM2 activator: qHTS Assay for Activators of Human Muscle isoform 2 Pyruvate Kinase. Pyruvate kinase PKM (Homo sapiens), P14618. purified PKM2, Kinase-Glo ATP luminescence, activation; response scale: 0% is enzyme alone, no compound. Potency, µM (doses to about 57.5 µM), most hits filed as activators. actives 0.34% (n = 260,000). AID 1631, 2009; note: nearly all actives have a fitted effect of over 55% in size
Target sequence (P14618 whole entry, looked up, canonical isoform): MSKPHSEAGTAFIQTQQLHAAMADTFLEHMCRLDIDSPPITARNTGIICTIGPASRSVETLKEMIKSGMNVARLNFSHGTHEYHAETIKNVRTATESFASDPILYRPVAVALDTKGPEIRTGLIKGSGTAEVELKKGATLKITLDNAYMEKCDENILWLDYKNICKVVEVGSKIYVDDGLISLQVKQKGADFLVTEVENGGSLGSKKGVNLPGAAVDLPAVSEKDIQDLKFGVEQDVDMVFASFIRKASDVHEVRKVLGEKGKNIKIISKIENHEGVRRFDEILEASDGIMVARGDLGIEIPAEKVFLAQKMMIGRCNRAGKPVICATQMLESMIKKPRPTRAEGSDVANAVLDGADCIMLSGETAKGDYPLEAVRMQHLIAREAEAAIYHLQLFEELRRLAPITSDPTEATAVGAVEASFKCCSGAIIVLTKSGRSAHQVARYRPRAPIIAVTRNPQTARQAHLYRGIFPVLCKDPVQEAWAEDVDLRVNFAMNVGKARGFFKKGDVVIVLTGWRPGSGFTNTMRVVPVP
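Purified hPK-M2 (>95%) run at intermediate activity with 0.1 mM ADP and 0.5 mM PEP in 50 mM imidazole pH 7.2, KCl, MgCl2; 1 h room temperature. ATP formed read by Kinase-Glo luminescence; normalized to uninhibited and no-enzyme controls.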
Numbers stand for hits. Only some compounds are listed: those with a hit (about 5.6% of all), similar ones and a draw of the others. Unless noted, calls come from the whole dose curve; as a rule, active = well fitted curve in the direction sought with a large enough effect; inconclusive = small, poorly fitted or top-dose-only effect, or another doubt; inactive = no such curve, though single readings can be large; an effect the other way counts as inactive or inconclusive.

Screening COc1ccc(CCc2nnc(CCC(=O)NCc3ccc4ncccc4c3)o2)cc1 returned RORg inh inactive, Six1-Eya2 inh inactive, CtBP-E1A blk inactive, VP16 counter inactive and PKM2 activator inactive.
Screening O=C(Nc1ccccc1)Nc1ccccn1 returned RORg inh inactive, Six1-Eya2 inh inactive, CtBP-E1A blk inactive, VP16 counter inactive and PKM2 activator inactive.
For O=c1c(Cl)c(NCCCO)cnn1-c1nc2ccccc2[nH]1 the results were RORg inh 5.01µM, Six1-Eya2 inh inactive, CtBP-E1A blk inactive, VP16 counter 3.55µM and PKM2 activator inactive.
For Cc1ccc(-c2oc3ccccc3c(=O)c2O)cc1 the results were RORg inh 4µM, Six1-Eya2 inh inactive, CtBP-E1A blk inactive, VP16 counter 13µM and PKM2 activator inactive.
Screening COC(=O)Oc1ccc(/C=N/NC(=O)CN(c2ccccc2Cl)S(C)(=O)=O)cc1OC returned RORg inh 0.0089µM, Six1-Eya2 inh inconclusive, CtBP-E1A blk inconclusive, VP16 counter inactive and PKM2 activator inactive.
For O=[N+]([O-])c1cccc(/C=N/NC2CCS(=O)(=O)C2)c1 (stereo unspecified) the results were RORg inh inactive, Six1-Eya2 inh inactive, CtBP-E1A blk inactive, VP16 counter inactive and PKM2 activator inactive.
`N=C1SCC(=O)N1c1ncc(Cc2ccc(F)cc2)s1` gave RORg inh 0.316µM, Six1-Eya2 inh inactive, CtBP-E1A blk inactive, VP16 counter 0.199µM and PKM2 activator inactive.
Cc1ccc(S(=O)(=O)N2CCN(C(=O)COC(=O)CNC(=O)c3ccccc3F)CC2)c(C)c1 was read as Six1-Eya2 inh inactive and CtBP-E1A blk inactive.
`Cc1nc2ccccc2cc1OCc1ccccc1` gave RORg inh inconclusive, Six1-Eya2 inh inactive, CtBP-E1A blk inactive, VP16 counter inconclusive and PKM2 activator inactive.
`C=C(Br)Cn1c(CC(C)C)nc2ccccc21` gave RORg inh 35µM, Six1-Eya2 inh inactive, CtBP-E1A blk inactive, VP16 counter inactive and PKM2 activator inactive.
Screening CCc1ccccc1NC(=S)N(CCN1CCCCC1)Cc1ccco1 returned RORg inh 11µM, Six1-Eya2 inh inactive, CtBP-E1A blk inactive, VP16 counter inactive and PKM2 activator inactive.
`CC(C1CC1)N(Cc1ccccc1)C(=S)Nc1ccccc1` (stereo unspecified) gave RORg inh 11.2µM, Six1-Eya2 inh inactive, CtBP-E1A blk inactive, VP16 counter inconclusive and PKM2 activator inactive.
`O=C1C=C(NC2=CC3OC(c4ccccc4)OCC3OC2=O)CCC1` (stereo unspecified) gave RORg inh 10µM, Six1-Eya2 inh inactive, CtBP-E1A blk inactive, VP16 counter 10µM and PKM2 activator inactive.
Screening Cc1ccc2oc(-c3ccccc3)c(C(=O)O)c(=O)c2c1 returned RORg inh 7.1µM, Six1-Eya2 inh inactive, CtBP-E1A blk inactive, VP16 counter 11µM and PKM2 activator inactive.
`CCOC(=O)[C@]12CCCC=C1N(CCC1=CCCCC1)C(=O)[C@H](CC(=O)NCC1CCCCC1)C2` gave Six1-Eya2 inh inactive and CtBP-E1A blk inactive.
Cc1cccc2nc(COc3ccc(-c4ccccc4)cc3)cn12 was read as RORg inh 12.6µM, VP16 counter inactive and PKM2 activator inactive.
Screening Cc1ccc(C(=O)C(c2ccccc2)N2Cc3ccccc3C2=N)cc1 (stereo unspecified) returned RORg inh 4µM, Six1-Eya2 inh inactive, CtBP-E1A blk inactive, VP16 counter 10µM and PKM2 activator inactive.
`CC(C)(C)c1ccc(/C=N/NC(=O)C2CCCC2)cc1` gave RORg inh inactive, Six1-Eya2 inh inactive, CtBP-E1A blk inactive, VP16 counter inactive and PKM2 activator inactive.
Screening Cc1ccc(C)c(-n2c3nc(=O)[nH]c(=O)c-3cc3cc([N+](=O)[O-])ccc32)c1 returned RORg inh 10µM, Six1-Eya2 inh inactive, CtBP-E1A blk inactive, VP16 counter 11.2µM and PKM2 activator inactive.
